# In the supplement of paper PMC6555819:
# System: VDR:RXRa (NR concentration 270 nM, RXRa partner concentration 90 nM)
# Assay: PBM binding z-score (relative to random genomic background probes); higher = stronger binding; sequences stand for … in GC…GCGATTGACAGCGTAGAATGAAGG
# Description: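 Protein-binding microarray (Agilent 4x180K custom design, double-stranded 60-nt probes: 5' GC cap, 34-nt variable region, 24-nt constant primer region; full probe sequence given). Purified or IVT nuclear receptor:RXRα heterodimers (3:1 NR:RXRα, mostly 270:90 nM) or homodimers were incubated for 1 h in PBS with 2% milk and no ligand, then detected with Alexa488 antibodies. Fluorescence from o1-orientation probes (~5 replicates averaged) was converted to z-scores against 500 random hg19 background probes. Variable regions are seed direct-repeat (DR0–DR5) sites, all their single-nucleotide variants and half-site ablations.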
row,Sequence,PBM binding z-score
1,CCTTACGGGTCACTGACTGGTTATAGCATTTGGA,3.11
2,CCTACTGGGCCAAGTTCATTGATCAGTCAAAGCA,2.89
3,TGATATAGGTAAATGCTAGGTGAAAGTCCGATCT,0.142
4,AATACAGGGTTATCGTAGGCCAGAGTACGCACAG,1.61
5,ATATGTAGGTAAAGGGTCATTCAGGTTGGTTCGC,5.54
6,TCGAGTAGGTTACCAATGGGGCATCCAGCTTTCT,-0.0688
7,ACTATCAGTTGACTTAGGGCAACCGATACGACGC,0.408
8,CCTACTGGGCCACGAAAGGTCATTGACTCAGTGA,4.12
9,TCGAGTAGGTTAGGGGCACTCAGAATGGCGTCGA,-0.143
10,TCATATAGGTAAATGCTAGGCGAAAGTCCGATCT,0.812
11,TAGCCTAGGTCAGATCGGGCCAGTATTCGCTATA,0.465
12,CGTCCAAGGTCCAGGTCAGTGAAAGAGACTCGAA,0.373
13,ATCTCTAGGTAACCAAGTTCTGTGAATGCCGAAC,0.866
14,GGAACGAGGGCATTCGAATTGATAGCATGGCGAT,1.13
15,AGAACGAGGTTACCAAAGATCAGGGAAACGCTTG,1.32
16,AATACAGGGTCATCGTAGGCCAAAGTACGCACAG,5.62
17,CCTACTGGGCCATCAGGTTATTGATATCAACGTT,0.0822
18,AGAATGAGGTTACCAAAGAGCAGGGAAACGCTTG,1.05
19,CCGACTGGGGCAGAAAGGTTACCGTACCATCCGG,0.919
20,ATCTCTAGGTAACAAGTTCCGTGAAAGAGAGGAC,0.0818

row,Sequence,PBM binding z-score
1,TCTGCTAGGTCATTTGGTCAGCTAACGAGCTGCC,2.21
2,GATACAGGGTTAAGGCCAGAGTACGCGTATTGAT,1.05
3,TAGCCTAAGTCATTGGGCCAGTATAGTACGCATC,-0.202
4,CGAACTAGGTCATTGACAGGACAGTGCATAGTAA,2.5
5,CGAACTAGGTCATTGACAGGACAGTGATTAGTAA,2.47
6,TCTTGTAGATCAATAGAGGTTTAGAAAGTGCGCT,0.618
7,TCTGCTAGGTCAGTTGGCCAGCTAACGAGCTGCC,-0.113
8,ACTATTAGCTGACTTAGGGCAACCGATACGACGC,-0.114
9,TCTTGTAGAACAACAGGAGGTTAAGAAAGATCGA,0.492
10,TCGAGTAGGTTAGTCGGGGCAATCAGCCAACATA,1.05
11,CCTACTGGGCCATCAGGTCACTGATATCAACGTT,1.34
12,TCATATAGGTTAACAGGTGAAAGTCCGTAAGTTA,2.04
13,ACTATCAGGCCAAGTTTGGGTCACTCAAACAAAG,1.01
14,AGAACGAGGGCAATGAGTTGATAGCACGGGTGGC,4.96
15,ATCTCTAGGTAAAGTGCAGTGAAAGATCGATAGA,0.146
16,CGTCCAAGGTCAGAGAGATCAGTGAATGCCGAGT,3.72
17,CGAACTAGGTCAGAACAGGACTGTGAAGGATGAT,0.0454
18,TTACCAAGGTGAAGATCGTTGATCCCTCTGTAGA,-0.031
19,AGCCAAAGTTCATCTAGGTAACGTAAGATATGCT,4.48
20,CTCGAAAGGTCGTGCTCAGGTGAGTATCCCAAAC,3.03
